Here are results for four molecules from PubChem BioAssay (EPA / NIEHS).

Read-out in experiment [1]: Phosphatase and tensin (PTEN), PTEN (gene 5728)
The experiment in a line: LTEA_HepaRG_PTEN: Life Technologies and Expression Analysis (LTEA) Assay for Phosphatase and tensin (PTEN) using HepaRG (AID 2283523). Particulars: mRNA level, 48 h; actives raise or lower the signal. An outline of the steps:
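HepaRG, 48 h exposure, 8-pt half-log series from 100 uM top, 0.5% DMSO vehicle, duplicates. Readout: Fluidigm qRT-PCR of PTEN transcript; housekeeping normalization (ACTB, GAPDH, POLR2A). Gain or loss fitted relative to DMSO baseline.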

Read-out in experiment [2]: solute carrier (SLC22A1), SLC22A1 (gene 6580)
The experiment in a line: LTEA_HepaRG_SLC22A1: Life Technologies and Expression Analysis (LTEA) Assay for solute carrier (SLC22A1) using HepaRG (AID 2283524). The settings on record: mRNA level, 48 h; actives raise or lower the signal. Summed up:
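qRT-PCR readout (TaqMan, Fluidigm arrays) of SLC22A1 transcript, normalized to three housekeeping genes; bidirectional curve fit relative to 0.5% DMSO vehicle. Differentiated human HepaRG cells, 48 h chemical exposure, top concentration 100 uM, half-log steps, eight points.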

Read-out in experiment [3]: Nuclear factor erythroid 2-related factor 2 (Homo sapiens) (UniProt Q16236)
As to the kind of experiment: LTEA_HepaRG_NFE2L2: Life Technologies and Expression Analysis (LTEA) Assay for Nuclear factor erythroid 2-related factor 2 (NFE2L2) Transcription Factor using HepaRG (AID 2283527).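 As to outcome: TaqMan qRT-PCR transcript level normalised to ACTB GAPDH and POLR2A housekeeping genes.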 Particulars: mRNA level, 48 h; actives raise or lower the signal. An outline of the steps: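 HepaRG, 48 h dosing, 8-pt half-log series from 100 uM in 0.5% DMSO, duplicates. Read-out: NFE2L2 mRNA by qRT-PCR (ACTB/GAPDH/POLR2A normalization). Bidirectional curve fit vs DMSO baseline.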

Read-out in experiment [4]: succinate dehydrogenase complex iron sulfur subunit B (SDHB), SDHB (gene 6390)
The experiment in a line: LTEA_HepaRG_SDHB: Life Technologies and Expression Analysis (LTEA) Assay for succinate dehydrogenase complex iron sulfur subunit B (SDHB) using HepaRG (AID 2283528). Particulars: mRNA level, 48 h; actives raise or lower the signal. An outline of the steps:
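Readout is SDHB transcript level by qRT-PCR, normalised to three housekeeping genes and fitted bidirectionally against 0.5% DMSO vehicle. Human HepaRG cells were treated for 48 h at up to 100 uM.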

Read-out in experiment [5]: Signal transducer and activator of transcription 3 (Homo sapiens) (UniProt P40763)
The experiment in a line: LTEA_HepaRG_STAT3: Life Technologies and Expression Analysis (LTEA) Assay for Signal transducer and activator of transcription (STAT3) using HepaRG (AID 2283529). Particulars: mRNA level, 48 h; actives raise or lower the signal. An outline of the steps: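 HepaRG, 48 h exposure, 8-pt half-log series (top 100 uM), 0.5% DMSO vehicle, duplicates. Readout: STAT3 transcript by Fluidigm qRT-PCR, housekeeping-normalized; bidirectional fit vs DMSO baseline.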

Read-out in experiment [6]: solute carrier (SLCO1B1), SLCO1B1 (gene 10599)
The experiment in a line: LTEA_HepaRG_SLCO1B1: Life Technologies and Expression Analysis (LTEA) Assay for solute carrier (SLCO1B1) using HepaRG (AID 2283530). The settings on record: mRNA level, 48 h; actives raise or lower the signal. Summed up: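 Differentiated human HepaRG cells, plated 48 h, switched to serum-free induction medium and exposed in duplicate for 48 h to 8 half-log concentrations (top 100 uM) in 0.5% DMSO. SLCO1B1 mRNA by TaqMan qRT-PCR, normalized to ACTB/GAPDH/POLR2A.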

Read-out in experiment [7]: sulfotransferase 2A1 (SULT2A1), SULT2A1 (gene 6822)
The experiment in a line: LTEA_HepaRG_SULT2A1: Life Technologies and Expression Analysis (LTEA) Assay for sulfotransferase 2A1 (SULT2A1) using HepaRG (AID 2283531). The settings on record: mRNA level, 48 h; actives raise or lower the signal. An outline of the steps: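 Differentiated human HepaRG cells in serum-free induction medium were exposed for 48 h to eight half-log concentrations (top 100 uM, 0.5% DMSO). SULT2A1 mRNA was measured by qRT-PCR, normalized to ACTB, GAPDH and POLR2A, and fitted bidirectionally against DMSO.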

Read-out in experiment [8]: Transforming Growth Factor (TGFA), TGFA (gene 7039)
The experiment in a line: LTEA_HepaRG_TGFA: Life Technologies and Expression Analysis (LTEA) Assay for Transforming Growth Factor (TGFA) using HepaRG (AID 2283532). The settings on record: mRNA level, 48 h; actives raise or lower the signal. An outline of the steps: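 qRT-PCR read-out of TGFA transcript, normalized to three housekeeping genes, fitted bidirectionally against 0.5% DMSO baseline. Human HepaRG cultures received chemicals for 48 h at eight half-log concentrations, top 100 uM.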

Read-out in experiment [9]: Transforming Growth Factor (TGFB1), TGFB1 (gene 7040)
The experiment in a line: LTEA_HepaRG_TGFB1: Life Technologies and Expression Analysis (LTEA) Assay for Transforming Growth Factor (TGFB1) Transporter using HepaRG (AID 2283533). Particulars: mRNA level, 48 h; actives raise or lower the signal. An outline of the steps: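 Differentiated human HepaRG cells in serum-free induction medium were exposed in duplicate for 48 h to eight concentrations (top 100 uM, half-log steps, 0.5% DMSO). TGFB1 mRNA was quantified by qRT-PCR, normalized to ACTB, GAPDH, POLR2A, and fitted bidirectionally against DMSO.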

Read-out in the next experiment: TIMP1, TIMP1 (gene 7076)
The experiment in a line: LTEA_HepaRG_TIMP1: Life Technologies and Expression Analysis (LTEA) Assay for TIMP1 using HepaRG (AID 2283534). The settings on record: mRNA level, 48 h; actives raise or lower the signal. An outline of the steps:
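Differentiated human HepaRG cells in serum-free induction medium were exposed 48 h to chemicals (8 half-log concentrations, top 100 uM, 0.5% DMSO). TIMP1 mRNA was quantified by TaqMan qRT-PCR, normalized to ACTB/GAPDH/POLR2A; bidirectional fit versus DMSO.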

Read-out in experiment [10]: Tumor necrosis factor receptor 1 (TNFRSF1A), TNFRSF1A (gene 7132)
The experiment in a line: LTEA_HepaRG_TNFRSF1A: Life Technologies and Expression Analysis (LTEA) Assay for Tumor necrosis factor receptor 1 (TNFRSF1A) using HepaRG (AID 2283535). The settings on record: mRNA level, 48 h; actives raise or lower the signal. An outline of the steps: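 Differentiated human HepaRG cells were exposed in duplicate for 48 h in serum-free induction medium to eight concentrations (top 100 uM, half-log steps, 0.5% DMSO). TNFRSF1A mRNA was quantified by qRT-PCR, normalized to ACTB, GAPDH and POLR2A, then fitted bidirectionally against DMSO.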

Read-out in experiment [11]: Thyroid Hormone Responsive (THRSP), THRSP (gene 7069)
The experiment in a line: LTEA_HepaRG_THRSP: Life Technologies and Expression Analysis (LTEA) Assay for Thyroid Hormone Responsive (THRSP) using HepaRG (AID 2283536). Particulars: mRNA level, 48 h; actives raise or lower the signal. An outline of the steps:
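qRT-PCR read-out (Fluidigm TaqMan), housekeeping-normalized (ACTB/GAPDH/POLR2A). HepaRG, 48 h chemical exposure, 8-pt half-log series from 100 uM in 0.5% DMSO, duplicates. Bidirectional curve fit vs 0.5% DMSO baseline.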

Read-out in experiment [12]: Cellular tumor antigen p53 (Homo sapiens) (UniProt P04637)
The experiment in a line: LTEA_HepaRG_TP53: Life Technologies and Expression Analysis (LTEA) Assay for Tumor Protein P53 (TP53) using HepaRG (AID 2283537). The settings on record: mRNA level, 48 h; actives raise or lower the signal. Summed up: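 Read-out is TP53 transcript level by microfluidic qRT-PCR, normalised to three housekeeping genes and fitted bidirectionally against DMSO. Human HepaRG cells received compounds for 48 h, highest concentration 100 uM.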

Read-out in experiment [13]: UDP glucuronosyltransferase (UGT1A1), UGT1A1 (gene 54658)
As to the kind of experiment: LTEA_HepaRG_UGT1A1: Life Technologies and Expression Analysis (LTEA) Assay for UDP glucuronosyltransferase (UGT1A1) using HepaRG (AID 2283538). The settings on record: mRNA level, 48 h; actives raise or lower the signal. Summed up: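 Cells are plated, cultured 48 h, switched to serum-free induction medium, then dosed 48 h at eight concentrations (max 100 uM, 0.5% DMSO). RNA is isolated and UGT1A1 expression measured by qRT-PCR; changes versus DMSO are fitted in both directions.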

Read-out in experiment [14]: UDP glucuronosyltransferase (UGT1A6), UGT1A6 (gene 54578)
The experiment in a line: LTEA_HepaRG_UGT1A6: Life Technologies and Expression Analysis (LTEA) Assay for UDP glucuronosyltransferase (UGT1A6) using HepaRG (AID 2283539). The settings on record: mRNA level, 48 h; actives raise or lower the signal. Summed up: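 Human HepaRG cells were dosed for 48 h in serum-free induction medium with 0.5% DMSO vehicle, eight-point half-log series from 100 uM, in duplicate. UGT1A6 mRNA was measured by qRT-PCR, normalized to ACTB, GAPDH, POLR2A, and fitted bidirectionally against DMSO.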

Experiment [15] can be described thus: LTEA_HepaRG_LDH_cytotoxicity: Cytotoxicity Assessment in the Life Technologies and Expression Analysis (LTEA) Assay (AID 2283563; active = hit-call score of the fitted dose curve at least 0.9, where 1 is the maximum;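 as to AC50: LDH activity released into spent culture medium as a marker of cell death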). Summed up: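 Differentiated human HepaRG cells, plated 48 h beforehand, were switched to serum-free induction medium and exposed for 48 h to eight half-log concentrations (top 100 uM) in 0.5% DMSO. LDH was measured in spent medium; activity was fitted relative to DMSO vehicle.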

A short description of experiment [16]: ATG_XTT_Cytotoxicity: Cytotoxicity Assessment in the Attagene TRANS-FACTORIAL HepG2 Assay (AID 2283584; active = hit-call score of the fitted dose curve at least 0.9, where 1 is the maximum). An outline of the steps: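 HepG2 human liver cells, transiently transfected with multiple GAL4-UAS reporter units, were dosed and read at 24 h by XTT as cell number. Loss of signal was fitted relative to DMSO negative control baseline.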
Read-out in experiment [17]: NAD(P)H dehydrogenase [quinone] 1 (NQO1), NQO1 (gene 1728)
The experiment in a line: LTEA_HepaRG_NQO1: Life Technologies and Expression Analysis (LTEA) Assay for NAD(P)H dehydrogenase [quinone] 1 (NQO1) using HepaRG (AID 2283526). Particulars: mRNA level, 48 h; actives raise or lower the signal. Summed up:
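Transcript induction or suppression is quantified by qRT-PCR in human HepaRG liver cells dosed for 48 hours. Eight half-log concentrations topping at 100 uM are used, with 0.5% DMSO as vehicle and baseline.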

Read-out in experiment [18]: X-box binding protein 1 (XBP1), XBP1 (gene 7494)
The experiment in a line: LTEA_HepaRG_XBP1: Life Technologies and Expression Analysis (LTEA) Assay for X-box binding protein 1 (XBP1) using HepaRG (AID 2283540). The settings on record: mRNA level, 48 h; actives raise or lower the signal. Summed up: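 Differentiated human HepaRG cells in serum-free induction medium were exposed in duplicate for 48 h to eight half-log concentrations up to 100 uM in 0.5% DMSO. XBP1 mRNA was quantified by qRT-PCR, normalised to ACTB, GAPDH and POLR2A, with bidirectional fitting against DMSO.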

Inconclusive results are not listed. Calls of active or inactive are those of the source. The calls were made as follows, unless noted: active = hit-call score of the fitted dose curve at least 0.9, where 1 is the maximum; inactive = score below 0.9.

Chain of Signal transducer and activator of transcription 3 (Homo sapiens) (P40763 whole entry, looked up): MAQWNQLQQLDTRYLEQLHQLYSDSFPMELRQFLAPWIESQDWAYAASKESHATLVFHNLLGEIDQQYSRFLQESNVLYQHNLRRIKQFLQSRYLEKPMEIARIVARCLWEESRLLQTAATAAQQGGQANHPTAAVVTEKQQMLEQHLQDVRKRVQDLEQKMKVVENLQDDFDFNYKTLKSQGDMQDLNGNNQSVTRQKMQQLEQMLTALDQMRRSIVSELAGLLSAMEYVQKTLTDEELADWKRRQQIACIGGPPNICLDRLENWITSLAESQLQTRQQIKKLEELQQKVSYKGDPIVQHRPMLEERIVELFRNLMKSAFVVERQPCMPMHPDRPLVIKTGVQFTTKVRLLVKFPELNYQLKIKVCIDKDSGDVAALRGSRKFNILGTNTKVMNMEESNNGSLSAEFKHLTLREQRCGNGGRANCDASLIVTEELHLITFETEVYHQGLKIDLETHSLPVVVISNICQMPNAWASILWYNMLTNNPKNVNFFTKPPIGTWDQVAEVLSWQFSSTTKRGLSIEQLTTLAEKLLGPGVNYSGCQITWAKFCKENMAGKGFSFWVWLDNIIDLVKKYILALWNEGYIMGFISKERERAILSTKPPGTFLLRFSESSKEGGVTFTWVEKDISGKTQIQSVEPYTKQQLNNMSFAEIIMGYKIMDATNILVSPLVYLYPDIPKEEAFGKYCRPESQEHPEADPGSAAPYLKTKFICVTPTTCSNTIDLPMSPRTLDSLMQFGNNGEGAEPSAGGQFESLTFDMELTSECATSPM
Chain of Nuclear factor erythroid 2-related factor 2 (Homo sapiens) (Q16236 whole entry, looked up): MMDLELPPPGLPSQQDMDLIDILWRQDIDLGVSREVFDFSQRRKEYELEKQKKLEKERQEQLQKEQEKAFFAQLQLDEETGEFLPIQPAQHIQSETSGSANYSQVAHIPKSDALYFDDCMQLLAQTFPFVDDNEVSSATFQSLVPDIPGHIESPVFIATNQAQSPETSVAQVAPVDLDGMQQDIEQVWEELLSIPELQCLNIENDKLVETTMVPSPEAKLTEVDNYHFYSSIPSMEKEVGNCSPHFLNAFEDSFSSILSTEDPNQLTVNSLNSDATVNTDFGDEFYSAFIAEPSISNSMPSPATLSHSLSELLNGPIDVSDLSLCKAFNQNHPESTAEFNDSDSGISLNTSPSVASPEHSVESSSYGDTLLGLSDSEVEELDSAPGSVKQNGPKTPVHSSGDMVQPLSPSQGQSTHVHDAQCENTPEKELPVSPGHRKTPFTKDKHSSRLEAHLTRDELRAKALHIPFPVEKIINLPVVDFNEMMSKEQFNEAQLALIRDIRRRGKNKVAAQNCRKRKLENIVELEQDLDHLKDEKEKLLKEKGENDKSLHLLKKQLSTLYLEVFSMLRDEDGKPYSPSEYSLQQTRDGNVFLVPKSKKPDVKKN
Chain of Cellular tumor antigen p53 (Homo sapiens) (P04637 whole entry, looked up): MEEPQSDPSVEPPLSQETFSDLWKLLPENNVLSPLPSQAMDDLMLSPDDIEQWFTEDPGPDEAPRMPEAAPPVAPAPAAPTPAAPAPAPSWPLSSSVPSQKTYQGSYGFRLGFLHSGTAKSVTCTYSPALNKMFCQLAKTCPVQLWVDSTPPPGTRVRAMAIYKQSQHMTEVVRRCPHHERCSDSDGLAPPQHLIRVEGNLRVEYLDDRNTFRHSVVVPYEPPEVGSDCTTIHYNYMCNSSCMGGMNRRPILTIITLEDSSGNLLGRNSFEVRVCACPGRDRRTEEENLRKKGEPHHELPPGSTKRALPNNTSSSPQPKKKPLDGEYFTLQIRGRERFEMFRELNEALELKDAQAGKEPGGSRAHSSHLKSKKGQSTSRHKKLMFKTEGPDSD

For the molecule `Cc1[nH]cnc1C[C@H]1CCc2c(C)c3ccccc3n2C1=O`, the AC50 is 79.3 µM (active) in experiment [1]; 29 µM (active) in [2]; 44.5 µM (active) in [3]; 81.5 µM (active) in experiment [4]; 21.5 µM (active) in experiment [6]; 63.6 µM (active) in experiment [7]. The AC50 in [10] is 63.7 µM (active); in experiment [12], 73.7 µM (active); in [13], 64.3 µM (active); in experiment [14], 33.5 µM (active); in experiment [15], 27.6 µM (active). In addition, the outcome in experiment [5] was “inactive”; in experiment [8], “inactive”; in experiment [9], “inactive”; in the experiment with TIMP1, TIMP1 (gene 7076), “inactive”; in experiment [11] it was “inactive”; in experiment [16], “inactive”.

With `Cc1ccc(N)cc1O`, the result in experiment [1], in experiment [2], in experiment [3], in experiment [4], in [5] and in experiment [6] was inactive. Further, the outcome in [7] is “inactive”; in experiment [8] it was “inactive”; in experiment [9] it was “inactive”; with TIMP1, TIMP1 (gene 7076), “inactive”; in experiment [10], “inactive”; in experiment [12] it was “inactive”. In addition, the call in experiment [13], in experiment [14] and in experiment [15] was inactive.

With `O=C(O)c1cccc(Oc2ccccc2)c1`, the call in experiment [1], in experiment [2], in [17], in experiment [3], in experiment [4] and in experiment [5] was inactive. Further, the outcome in [6] is “inactive”; in [7], “inactive”; in experiment [8], “inactive”; in [9], “inactive”; with TIMP1, TIMP1 (gene 7076), “inactive”; in experiment [10] it was “inactive”. Further, the molecule was classed as inactive in experiment [12], in [13], in experiment [14], in experiment [18], in [15] and in [16].

In the case of `On1ccccc1=S`, the result in [1], in experiment [2], in [3], in experiment [4], in experiment [5] and in experiment [6] was inactive. The outcome was “inactive” in experiment [7]; “inactive” in [8]; “inactive” in [9]; “inactive” with TIMP1, TIMP1 (gene 7076); “inactive” in [10]; “inactive” in experiment [12]. Also, the call in [13], in experiment [14], in experiment [18], in [15] and in experiment [16] was inactive.

Broadly, the AC50 is the midpoint of the concentration-response curve, whichever way the signal moves.
